# Hits are enriched below; roughly 3.8% of the tested compounds scored in any of these assays.
# B2AR arrestin ag – beta-arrestin recruitment by human beta2-adrenergic receptor ligands | HTLA Tango cells, beta-arrestin recruitment, luciferase luminescence, 18 h | Potency, µM (series often up to 46.1 µM), actives largely listed as activators | 44,000 tested, under 10 active | AID 1347077
#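 Receptor–beta-arrestin recruitment read by tTA-responsive luciferase: compound titrations (up to 46 µM) incubated 18 h with Tango cells, then luminescent substrate 15 min at room temperature. Concentration-response fits classified by r2, efficacy and activity.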
# NTMT1 inh – blocks human N-terminal methyltransferase 1 activity. NTMT1 MTase-Glo SAH luminescence, purified enzyme. hit rate 2.5% among 59,000. Q9BV86. Potency, µM (top dose mostly 114 µM), most hits filed as inhibitors. AID 1645870; note: nearly all actives have a fitted effect of over 65% in size
# Target sequence (Q9BV86 whole entry, looked up): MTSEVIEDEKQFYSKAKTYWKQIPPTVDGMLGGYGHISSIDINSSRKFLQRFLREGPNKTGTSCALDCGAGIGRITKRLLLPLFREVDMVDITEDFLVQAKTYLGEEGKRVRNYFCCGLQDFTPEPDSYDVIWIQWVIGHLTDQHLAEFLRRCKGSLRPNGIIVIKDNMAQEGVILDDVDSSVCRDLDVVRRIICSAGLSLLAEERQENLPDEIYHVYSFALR
# GALK inh – inhibitors of human galactokinase (GALK). P51570. recombinant GALK, Kinase-Glo ATP luminescence, 1 h. 44,000 tested, under 10 active. Potency, µM (highest dose often 57.5 µM), most hits filed as inhibitors
#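 Luminescent ATP-depletion readout (Kinase-Glo Plus) after 1 h room-temperature incubation of human GALK (5 nM) with galactose 100 µM and ATP 35 µM, pH 8.0 HEPES/Mg2+ buffer; compounds tested in qHTS format.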
# SKOV3 invasion – inhibitors of ovarian cancer cell adhesion and invasion in omental model; SKOV3ip1-GFP adhesion/invasion on 3D omental model, fluorescence; Potency, µM (highest dose often 45.8 µM), hits mostly inhibitors; hit rate 0.1% among 46,000; AID 1963576; note: nearly all actives have a fitted effect of over 65% in size
#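 A 3D layer of primary human omental fibroblasts, mesothelial cells, fibronectin and collagen I, grown 48 hr, received SKOV3ip1-GFP cells in serum-free medium plus compounds at 0.36-46 umol/L. After 2 hr RT and 16 hr 37 C, fixed adherent GFP cells were counted; normalized to DMSO and tomatine.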
# TSG101-PTAP inh – inhibitors of HIV-1 PTAP binding to human TSG101, validation | Fluorescence polarization, FITC-PTAP peptide/Tsg101, 20 min | Potency, µM (titrated, usually from 115 µM), usual class: inhibitors | 44,000 tested, under 10 active | AID 1347069
#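 Fluorescence polarization: Tsg101 binding domain (10 uM final) in 10 mM HEPES pH 7.5, 0.15 M NaCl, 0.01% Tween 20, 3 mM EDTA, 0.1 mM TCEP; compounds pinned; FITC-PTAP peptide 50 nM final; 20 min, r.t.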
# DRV1 agonist – GPR32 (DRV1) agonism, beta-arrestin recruitment; O75388; CHO-K1 GPR32 beta-arrestin PathHunter luminescence, 90 min; zero percent set by DMSO-only wells; activation, % at 76.9 µM; hit rate 2.5% among 48,000;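 active = activation of at least 60% and not above a set upper limit, about 1 call in 100 departs from these limits; inconclusive = activation of 40% to 60%, or above that upper limit; inactive = activation under 40%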
# Target sequence (O75388 whole entry, looked up): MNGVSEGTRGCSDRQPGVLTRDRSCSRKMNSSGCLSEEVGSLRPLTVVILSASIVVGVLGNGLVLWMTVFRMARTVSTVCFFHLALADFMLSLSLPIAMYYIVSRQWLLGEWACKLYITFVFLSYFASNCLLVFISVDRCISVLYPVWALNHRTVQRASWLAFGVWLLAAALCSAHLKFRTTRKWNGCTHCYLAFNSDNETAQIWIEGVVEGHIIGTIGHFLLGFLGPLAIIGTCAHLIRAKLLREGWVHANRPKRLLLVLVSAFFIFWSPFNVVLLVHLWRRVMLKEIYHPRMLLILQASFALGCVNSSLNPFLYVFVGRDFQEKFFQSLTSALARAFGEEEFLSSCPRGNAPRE
#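 Luminescent readout of beta-Gal complementation quantifies ligand-induced beta-arrestin association with GPR32 in CHO-K1 cells; 90 min compound incubation at 37 °C, detection 1 h at room temperature.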
# Hits are given with their value; 0 = inactive; ? = inconclusive; - = not tested or not shown; ! = not confirmed by another sample; [ ] = remark or other dose. Unless noted, calls come from the whole dose curve; as a rule, active = well fitted curve in the direction sought with a large enough effect; inconclusive = small, poorly fitted or top-dose-only effect, or another doubt; inactive = no such curve, though single readings can be large; an effect the other way counts as inactive or inconclusive.
SMILES,B2AR arrestin ag,NTMT1 inh,GALK inh,SKOV3 invasion,TSG101-PTAP inh,DRV1 agonist
CCCCCCCCCCCCCCCCOP(=O)([O-])OCC[N+](C)(C)C,-,0,-,-,-,93.5
C=CC(=O)N1CC[C@@H](Oc2nc(Nc3ccc(N4CCC(N5CCN(C)CC5)CC4)cc3)c(C(N)=O)nc2CC)C1,-,3.98µM,-,-,-,-
Cc1ccc(CNC(=O)Cc2ccc(NC(=O)N3CCSc4ncccc43)cc2)cc1,0,0,0,0,0,0
CC(=O)Nc1sc2c(c1-c1ccc3nsnc3c1)CCNC2,-,0,-,-,-,-
COc1cc2nc(-c3cc(F)ccc3O)nc(N[C@@H]3CNC[C@H]3C(C)(C)O)c2cc1OC,-,28µM,-,-,-,-
Cc1ccc(CN2C(=O)C(O)(c3c[nH]c4ccccc34)c3cc(Cl)ccc32)cc1 (stereo unspecified),0,0,0,?,0,87
CCOC(=O)c1oc2c(c1C)-c1nn(Cc3ccc(Cl)cc3)cc1CC2,0,0,0,0,0,0
CCOc1cccc(C(=O)Nc2ccc3oc(-c4cccnc4)nc3c2)c1,0,?,0,0,0,106.6
Cc1cc(Nc2ncc(Cl)c(Nc3ccccc3S(=O)(=O)C(C)C)n2)c(OC(C)C)cc1C1CCNCC1,-,14.1µM,-,-,-,-
O=C(c1ccc(CSc2nc3ccncc3n2Cc2ccc(F)cc2)cc1)N1CCCCCC1,0,0,0,0,0,61.4
COc1ccc(/C=C/c2nc(C#N)c(NCCc3ccccc3)o2)cc1OC,0,0,0,0,0,0
O=C1NC(=O)/C(=C/c2ccc(-c3ccc(F)cc3O)o2)S1,-,35µM,-,-,-,62
CCN1c2ccccc2-c2nc(SCC(=O)Nc3cc(C)c(Cl)cc3OC)ncc2S1(=O)=O,0,0,0,0,0,0
CCCCCOc1ccc(NC(=O)Cc2csc(C)n2)cc1,0,0,0,0,0,0
O=C(CCNS(=O)(=O)c1ccc2c(c1)CCN2C(=O)C1CC1)N1CCN(c2ccc(F)cc2)CC1,0,0,0,0,0,69.2
COc1cccc(-c2nc3cc(NC(=O)c4ccc(C)c([N+](=O)[O-])c4)ccc3o2)c1,-,79.4µM,-,-,-,-
COc1cc(C(=O)N2CCC(N3CCN(C)CC3)CC2)ccc1Nc1ncc2c(n1)N(C)c1ccccc1C(=O)N2C,-,0,-,0,-,-
COc1ccc(C(C(=O)NCc2ccccc2)N(C(=O)Cn2nnc3ccccc32)c2ccc(F)cc2)cc1 (stereo unspecified),0,0,0,0,0,0
CCN(C(=O)CSc1nnc(-c2ccc(Cl)cc2)o1)c1ccccc1,0,?,0,0,0,0
Cc1ccccc1NC(=O)c1c2c(nc3ccccc13)C(=O)N(C1CCCCC1)C2,0,0,0,0,0,0
CCCOC(=O)c1cccc(Nc2nc(CCC)cc(=O)[nH]2)c1,0,-,0,0,0,87
CC(=O)OC(COc1ccccc1)Cn1cnc2cc(C)c(C)cc21 (stereo unspecified),0,-,0,0,0,0
CCN(CCCNC(=O)c1cc2c(=O)n(C)c3ccccc3c2s1)c1ccccc1,0,?,0,0,0,70
O=C(NCc1ccc(Cl)cc1Cl)c1cccc(N2CCCS2(=O)=O)c1,0,?,0,0,0,61.7
CCOc1ccc(CCNC(=O)C(CC(C)C)N2Cc3ccccc3C2=O)cc1OCC (stereo unspecified),0,0,0,0,0,0
SMILES,B2AR arrestin ag,NTMT1 inh,GALK inh,SKOV3 invasion,TSG101-PTAP inh,DRV1 agonist
Cc1c(C(=O)O)oc2c1-c1nn(Cc3ccc(Cl)cc3)cc1CC2,0,50µM,0,0,0,0
Cc1c(C(=O)N2CCOc3ccc(-c4ccc(N)nc4)cc3C2)ccc(S(C)(=O)=O)c1F,-,50.1µM!,-,-,-,-
COc1ccccc1N1CCN(S(=O)(=O)c2ccc3c(c2)oc(=O)n3C)CC1,0,?,0,0,0,0
COCCNC(=O)Cn1nc(C)c2c(C)n(-c3ccc(C)cc3)nc2c1=O,0,0,0,0,0,0
COc1ccc(-c2cc(C(C)=O)c(C)n2CCC(=O)Nc2ccc(C)cc2Cl)cc1,0,89.1µM,0,0,0,0
Cc1ccc(C(=O)NCCc2csc(-c3cccc(F)c3)n2)cc1C,0,0,0,0,0,61
Cc1cc(-c2ccc(/C=C3\SC(=Nc4ccc(Cl)c(C(=O)O)c4)NC3=O)o2)c([N+](=O)[O-])cc1C,-,25µM,-,-,-,-
O=C(CS(=O)(=O)c1cccc2nsnc12)N1CCN(c2cccc(C(F)(F)F)c2)CC1,0,0,0,0,0,88
CCCCCCCCCCCCCCCC[N+](C)(C)CC,-,25µM,-,-,-,0
O=C(Nc1cccc(Cl)c1)C1CCCN(c2ncnc3c2nc2n3CCCCC2)C1 (stereo unspecified),0,?,0,0,0,67
COc1ccc(NC(=O)CCCN2C(=O)C(c3ccccc3)Oc3cccnc32)cc1OC (stereo unspecified),0,0,0,0,0,76
CC(C)C[C@H](C(=O)O)c1cc(-c2ccc(C(F)(F)F)cc2)cc(-c2ccc(C(F)(F)F)cc2)c1,-,0,-,-,-,-
Cc1ccc(S(=O)(=O)Nc2cnccc2C(=O)Nc2nc(-c3ccc(Oc4ccccc4)cc3)cs2)cc1,-,45µM,-,-,-,-
O=C1Nc2cc(Cl)ccc2Oc2ccccc21,-,0,-,-,-,0
Cc1ccc(C)c(NS(=O)(=O)c2ccc3c4c(cccc24)C(=O)N3)c1,0,44.7µM,0,0,0,0
COc1cc(OC)cc(C(=O)Nc2ccc3nc4n(c(=O)c3c2)CCCCC4)c1,0,45µM,0,0,0,0
COc1cccc(C2CC(=O)N3CN(C4CCCCC4)CSC3=C2C#N)c1 (stereo unspecified),0,11µM,0,0,0,?
CC(C)(OC1OC(CO)C(O)C(O)C1O)C1CCC(O)(CO)C2CC(=O)C(C)(O)C2C1 (stereo unspecified),-,0,-,-,-,-
CC(=O)c1cccc(NC(=O)CCS(=O)(=O)c2ccc(Br)s2)c1,0,0,0,0,0,0
COc1cc2ccccc2cc1C(=O)N1CCN(c2nc3c(F)cccc3s2)CC1,0,0,0,0,0,0
COc1cccc(CSc2nc3n(n2)C(c2ccc(C(=O)O)cc2)C(C(=O)Nc2ccccc2)=C(C)N3)c1 (stereo unspecified),0,45µM,0,0,0,0
Cc1cc(O)c(C)c(C)c1O,-,0,-,-,-,0
CC1=C(C(=O)Nc2ccc(C)cc2C)C(c2cccs2)n2nc(SCc3ccccc3Cl)nc2N1 (stereo unspecified),0,0,0,0,0,0
COc1ccc(C)cc1NC(=O)c1ccc2c(=O)n3c(nc2c1)CCCCC3,0,79µM,0,0,0,0
CC(C)c1ccc2oc3nc(N)c(C(=O)O)cc3c(=O)c2c1,-,32µM,-,0,-,104
